PubChem BioAssay AID1159580 (chemical genetic matrix, 2015)
Several values for one entry are separate records, joined by “and”; a condition that tells them apart may be missing. Equal values may be shown once. The whole screen tested about 5,500 compounds, of which about 2,000 (36%) were called active. Not shown: some 18% with an inconclusive outcome. Cut-off read from the data, not from the text of the source: active = normalized growth mostly below about 0.91 (no sharp cut-off); inconclusive = no clear call, values can overlap the other calls; inactive = mostly above about 0.92. This is one part of the list.

Assay: chemical genetic growth profiling, strain panel (AID 1159580);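 note: tested at 20 µM; growth read once vehicle control cultures reached saturation at 30 °C; 1 = growth at the plate median or of vehicle wells; lower values mean less growth of the strain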
Settings: S. cerevisiae deletion strains, growth OD

Measured: normalized growth

O=c1c(O)cccc2cc(O)c(O)c(O)c12
inactive: locus YBR021W, strain FUR4, active compounds read low 0.921 | locus YDL005C, strain med2, active compounds read low 0.978 | locus YDL040C, strain nat1, active compounds read low 0.946 | locus YDR001C, strain nth1, active compounds read low 0.925 | locus YER110C, active compounds read low 1.02 | locus YGL227W, strain vid30, active compounds read low 0.954 | locus YGL240W, strain doc1, active compounds read low 0.968 | locus YHR094C, strain hxt1, active compounds read low 0.98 | locus YJL168C, strain set2, active compounds read low 0.966 | locus YKR091W, strain srl3, active compounds read low 0.939 | locus YLR102C, strain apc9, active compounds read low 1.02 | locus YMR078C, strain ctf18, active compounds read low 0.971 | locus YMR125W, strain sto1, active compounds read low 0.955 | locus YNL298W, strain CLA4, active compounds read low 0.969 | locus YNL307C, strain MCK1, active compounds read low 0.959 | locus YOL012C, strain htz1 0.272 | locus YOR136W, strain idh2, active compounds read low 0.925 | locus YOR316C, strain cot1, active compounds read low 1 | locus YPR119W, strain clb2, active compounds read low 1.01
active: locus YAL021C, strain ccr4, active compounds read low 0.082 | locus YAL026C, strain drs2, active compounds read low 0.425 | locus YAL030W, strain snc1, active compounds read low 0.884 | locus YBL061C, strain skt5, active compounds read low 0.798 | locus YBR009C, strain hhf1, active compounds read low 0.76 | locus YBR023C, strain chs3, active compounds read low 0.668 | locus YBR171W, strain sec66, active compounds read low 0.881 | locus YBR229C, strain ROT2, active compounds read low 0.844 | locus YBR231C, strain swc5, active compounds read low 0.623 | locus YBR279W, strain paf1, active compounds read low 0.856 | locus YCL011C, strain gbp2, active compounds read low 0.859 | locus YCL016C, strain dcc1, active compounds read low 0.858 | locus YCL029C, strain bik1, active compounds read low 0.443 | locus YCL061C, strain MRC1, active compounds read low 0.833 | locus YCL069W, strain vba3, active compounds read low 0.858 | locus YCR088W, strain abp1, active compounds read low 0.875 | locus YDL035C, strain GPR1, active compounds read low 0.678 | locus YDL074C, strain BRE1, active compounds read low 0.497 | locus YDL101C, strain DUN1, active compounds read low 0.457 | locus YDL185W, strain tfp1, active compounds read low 0.501 | locus YDL192W, strain arf1, active compounds read low 0.742 | locus YDR069C, strain doa4, active compounds read low 0.166 | locus YDR101C, strain arx1, active compounds read low 0.479 | locus YDR137W, strain rgp1, active compounds read low 0.126 | locus YDR159W, strain sac3, active compounds read low 0.149 | locus YDR162C, strain NBP2, active compounds read low 0.515 | locus YDR195W, strain ref2 0.692 | locus YDR297W, strain sur2, active compounds read low 0.877 | locus YDR318W, strain mcm21, active compounds read low 0.885 | locus YDR334W, strain swr1, active compounds read low 0.515 | locus YDR335W, strain msn5, active compounds read low 0.18 | locus YDR388W, active compounds read low 0.855 | locus YDR392W, strain spt3, active compounds read low 0.738 | locus YDR502C, strain sam2, active compounds read low 0.569 | locus YEL003W, strain gim4, active compounds read low 0.671 | locus YEL037C, strain rad23, active compounds read low 0.716 | locus YEL061C, strain CIN8 (second series), active compounds read low 0.878 | locus YER015W, strain faa2, active compounds read low 0.593 | locus YER016W, strain bim1, active compounds read low 0.904 | locus YER111C, strain swi4, active compounds read low 0.22 | locus YER155C, strain BEM2 (second series), active compounds read low 0.489 | locus YER155C, strain BEM2, active compounds read low 0.664 | locus YER167W, strain BCK2, active compounds read low 0.865 | locus YFR010W, strain ubp6, active compounds read low 0.509 | locus YGL078C, strain dbp3, active compounds read low 0.841 | locus YGL086W, strain mad1, active compounds read low 0.758 | locus YGL167C, strain pmr1, active compounds read low 0.757 | locus YGL173C, strain kem1, active compounds read low 0.497 | locus YGL248W, strain PDE1, active compounds read low 0.775 | locus YGL253W, strain hxk2, active compounds read low 0.71 | locus YGR135W, strain pre9, active compounds read low 0.822 | locus YGR252W, strain gcn5, active compounds read low 0.716 | locus YHR013C, strain ard1, active compounds read low 0.577 | locus YHR027C, strain rpn1, active compounds read low 0.554 | locus YHR030C, strain SLT2, active compounds read low 0.898 and 0.73 | locus YHR079C, strain IRE1 (second series), active compounds read low 0.182 | locus YHR079C, strain IRE1, active compounds read low 0.654 | locus YHR129C, strain ARP1, active compounds read low 0.693 | locus YHR142W, strain chs7, active compounds read low 0.536 | locus YHR200W, strain rpn10, active compounds read low 0.817 | locus YIL066C, strain RNR3, active compounds read low 0.768 | locus YIL073C, strain SPO22, active compounds read low 0.508 | locus YIL125W, strain kgd1, active compounds read low 0.783 | locus YIR030C, strain dcg1, active compounds read low 0.812 | locus YJL092W, strain hpr5, active compounds read low 0.9 | locus YJL095W, strain BCK1 (second series), active compounds read low 0.754 | locus YJL095W, strain BCK1, active compounds read low 0.105 and 0.759 | locus YJL115W, strain asf1, active compounds read low 0.894 | locus YJL129C, strain trk1, active compounds read low 0.547 | locus YJL134W, strain LCB3, active compounds read low 0.872 | locus YJL154C, strain vps35, active compounds read low 0.816 | locus YJL164C, strain tpk1, active compounds read low 0.714 | locus YJL166W, strain qcr8, active compounds read low 0.802 | locus YJL187C, strain SWE1 (second series), active compounds read low 0.22 | locus YJL187C, strain SWE1, active compounds read low 0.813 | locus YJR066W, strain TOR1, active compounds read low 0.684 | locus YJR075W, strain HOC1, active compounds read low 0.82 | locus YKL009W, strain mrt4, active compounds read low 0.345 | locus YKL068W, active compounds read low 0.928 | locus YKL085W, strain MDH1 (second series), active compounds read low 0.818 | locus YKL085W, strain MDH1, active compounds read low 0.818 | locus YKL160W, strain elf1, active compounds read low 0.853 | locus YKR001C, strain vps1, active compounds read low 0.818 | locus YKR026C, strain gcn3, active compounds read low 0.915 | locus YLL001W, strain dnm1, active compounds read low 0.699 | locus YLL026W, active compounds read low 0.841 | locus YLL041C, strain sdh2, active compounds read low 0.902 | locus YLR027C, strain aat2, active compounds read low 0.815 | locus YLR039C, strain RIC1, active compounds read low 0.481 | locus YLR058C, strain SHM2, active compounds read low 0.22 | locus YLR113W, strain HOG1, active compounds read low 0.51 | locus YLR221C, strain rsa3, active compounds read low 0.78 | locus YLR258W, strain gsy2, active compounds read low 0.83 | locus YLR262C, strain YPT6 (second series), active compounds read low 0.485 | locus YLR268W, strain sec22, active compounds read low 0.515 | locus YLR320W, strain mms22, active compounds read low 0.595 | locus YLR330W, strain CHS5, active compounds read low 0.852 | locus YLR342W, strain FKS1 (second series), active compounds read low 0.564 | locus YLR342W, strain FKS1, active compounds read low 0.764 | locus YLR357W, strain rsc2, active compounds read low 0.632 | locus YLR370C, strain arc18, active compounds read low 0.656 | locus YLR371W, strain rom2, active compounds read low 0.746 | locus YLR384C, strain iki3, active compounds read low 0.799 | locus YLR418C, strain cdc73, active compounds read low 0.458 | locus YML016C, strain PPZ1, active compounds read low 0.583 | locus YML032C, strain rad52, active compounds read low 0.522 | locus YML120C, strain ndi1, active compounds read low 0.0997 | locus YML124C, strain tub3, active compounds read low 0.839 | locus YMR058W, strain fet3, active compounds read low 0.179 | locus YMR129W, active compounds read low 0.919 | locus YMR205C, strain PFK2, active compounds read low 0.511 | locus YMR223W, strain ubp8, active compounds read low 0.838 | locus YMR231W, strain pep5, active compounds read low 0.183 | locus YMR307W, strain GAS1, active compounds read low 0.586 | locus YNL067W, strain RPL9B, active compounds read low 0.699 | locus YNL071W, strain lat1, active compounds read low 0.833 | locus YNL153C, strain GIM3, active compounds read low 0.511 | locus YNL183C, strain NPR1, active compounds read low 0.66 | locus YNL209W, strain ssb2, active compounds read low 0.398 | locus YNL233W, strain BNI4, active compounds read low 0.741 | locus YNL248C, strain rpa49, active compounds read low 0.811 | locus YNL250W, strain rad50, active compounds read low 0.76 | locus YNL271C, strain bni1, active compounds read low 0.841 | locus YNL322C, strain KRE1 (second series), active compounds read low 0.237 | locus YNR049C, strain mso1, active compounds read low 0.898 | locus YNR052C, strain pop2, active compounds read low 0.185 | locus YOL006C, strain TOP1, active compounds read low 0.423 | locus YOL147C, strain pex11, active compounds read low 0.689 | locus YOR001W, strain rrp6, active compounds read low 0.686 | locus YOR061W, strain CKA2, active compounds read low 0.734 | locus YOR069W, strain VPS5, active compounds read low 0.775 | locus YOR070C, strain gyp1, active compounds read low 0.901 | locus YOR080W, strain dia2, active compounds read low 0.553 | locus YOR083W, strain WHI5, active compounds read low 0.737 | locus YOR106W, strain vam3, active compounds read low 0.367 | locus YOR144C, strain elg1, active compounds read low 0.545 | locus YOR184W, strain ser1, active compounds read low 0.636 | locus YOR231W, strain MKK1, active compounds read low 0.665 | locus YOR265W, strain rbl2, active compounds read low 0.871 | locus YOR270C, strain vph1, active compounds read low 0.16 | locus YOR290C, strain snf2, active compounds read low 0.105 | locus YPL051W, strain arl3, active compounds read low 0.525 | locus YPL078C, strain atp4, active compounds read low 0.284 | locus YPL106C, strain sse1, active compounds read low 0.747 | locus YPL240C, strain hsp82, active compounds read low 0.864 | locus YPL241C, strain CIN2, active compounds read low 0.841 | locus YPL256C, strain CLN2, active compounds read low 0.601 | locus YPR141C, strain kar3, active compounds read low 0.607 | locus YPR163C, strain tif3, active compounds read low 0.884 | locus YPR167C, strain met16, active compounds read low 0.871 | strain wtn01, active compounds read low 0.761
